# The whole screen tested about 310,000 compounds, of which about 14,000 (4.5%) showed an effect of 50% or more. Effects have a minus sign here. Many of the other results were omitted from the sample, so strong results are more common in it than they were.
# Biological target: human ether-à-go-go-related gene (hERG) potassium channel (human, UniProt Q12809)
# Test: primary screen, population patch clamp on CHO cells stably expressing hERG; higher = less effect of the substance
# 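Also: peak tail current of the secondary pulse compared with the same well before compound.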
# human ether-à-go-go-related gene (hERG) potassium channel, sequence (Q12809 whole entry, looked up): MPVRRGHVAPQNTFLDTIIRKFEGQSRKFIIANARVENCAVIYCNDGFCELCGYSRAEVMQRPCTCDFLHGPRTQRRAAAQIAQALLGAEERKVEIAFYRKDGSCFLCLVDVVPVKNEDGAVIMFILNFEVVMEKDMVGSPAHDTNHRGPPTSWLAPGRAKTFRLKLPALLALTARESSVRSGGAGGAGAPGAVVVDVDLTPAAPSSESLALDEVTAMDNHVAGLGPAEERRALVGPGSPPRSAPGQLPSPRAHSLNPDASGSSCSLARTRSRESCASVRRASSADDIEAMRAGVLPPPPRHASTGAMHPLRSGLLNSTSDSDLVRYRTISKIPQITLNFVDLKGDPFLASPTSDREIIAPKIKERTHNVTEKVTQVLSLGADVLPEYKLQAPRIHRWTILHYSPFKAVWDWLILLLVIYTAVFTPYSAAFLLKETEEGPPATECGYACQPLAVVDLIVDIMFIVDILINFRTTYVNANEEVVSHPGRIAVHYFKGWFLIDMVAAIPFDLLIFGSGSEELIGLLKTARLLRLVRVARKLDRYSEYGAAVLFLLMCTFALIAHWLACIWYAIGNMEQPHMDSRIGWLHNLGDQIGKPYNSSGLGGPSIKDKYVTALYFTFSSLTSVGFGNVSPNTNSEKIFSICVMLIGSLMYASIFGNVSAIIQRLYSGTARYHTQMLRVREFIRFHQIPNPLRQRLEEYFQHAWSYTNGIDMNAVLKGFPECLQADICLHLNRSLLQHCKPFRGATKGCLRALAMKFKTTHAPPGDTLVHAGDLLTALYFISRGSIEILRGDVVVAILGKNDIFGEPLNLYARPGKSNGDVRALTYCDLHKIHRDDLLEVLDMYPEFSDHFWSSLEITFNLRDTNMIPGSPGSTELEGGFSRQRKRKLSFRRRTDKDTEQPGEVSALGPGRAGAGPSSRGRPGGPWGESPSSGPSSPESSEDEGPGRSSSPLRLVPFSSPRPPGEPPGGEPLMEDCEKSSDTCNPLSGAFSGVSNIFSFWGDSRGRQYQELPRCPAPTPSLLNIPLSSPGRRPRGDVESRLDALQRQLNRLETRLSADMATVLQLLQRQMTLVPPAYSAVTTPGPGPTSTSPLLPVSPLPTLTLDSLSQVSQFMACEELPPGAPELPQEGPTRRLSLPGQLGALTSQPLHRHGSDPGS
row,SMILES,"hERG current change (%, negative = inhibition) at 10uM [%]"
1,Cl.OC1(c2ccc(F)cc2)CCN(Cc2ccccc2)C1 (centres unmarked),-15.1
2,COc1ccccc1N(Cc1ccccc1)S(=O)(=O)c1cccc(C(=O)O)c1,10.9
3,Cc1ccc(NC(=S)N(Cc2cccs2)Cc2cc3cccc(C)c3[nH]c2=O)cc1,-9.88
4,CNC(=O)c1c(NC(=O)c2ccc(S(=O)(=O)N3CCCCC3C)cc2)sc2c1CCN(C)C2 (centres unmarked),-3.92
5,CC(C)n1c(O)c(N=NC(=O)C2COc3ccccc3O2)c2ccccc21 (centres unmarked),12.4
6,CC(=O)Oc1cc2c(C(=O)NCCCN3CCOCC3)c(C)oc2c2ccccc12,-18.2
7,O=C(Cc1c(F)cccc1Cl)NC1CCN(Cc2ccccc2)CC1,-0.715
8,CCCNC(=O)C(Cc1ccc(OC)cc1)NC(=O)c1ccc(C#N)cc1 (centres unmarked),-50.7
9,Cc1ccc2cc(C(c3nnnn3C3CCCC3)N(Cc3cccnc3)Cc3ccco3)c(=O)[nH]c2c1 (centres unmarked),-77.8
10,COc1ccc(NC(=O)CNS(=O)(=O)c2ccc(Cl)cc2)cc1,3.79
11,COc1ccc(Cl)cc1NC(=S)Nc1cccc(C)c1,10.3
12,O=C(C1CC(=O)N(c2ccc(F)cc2)C1)N1CCCCC1 (centres unmarked),-0.378
13,COc1ccc(NC(=O)CNS(=O)(=O)c2ccccc2)cc1Cl,4.28
14,CN1CC(C(=O)c2ccc(Cl)cc2)C(c2ccccc2)C1 (centres unmarked),-31.8
15,CC1(C)Cc2ccccc2-c2nnc(SCC(=O)Nc3ccc4c(c3)OCO4)n21,-63.2
16,CCN(CC)c1ccc(/C=C/c2ccc3ccc(OC)cc3[n+]2CC)cc1.[I-],-82
17,Cc1cc(C)c(N=C2SCC(=O)N2Cc2ccco2)c(C)c1,-14
18,CCOC(=O)C(O)(c1ccc(NC(=S)NC(=O)c2ccc(Cl)cc2Cl)c(C)c1)C(F)(F)F (centres unmarked),27.4
19,CCN1CCc2c(sc(NC(=O)Cc3ccccc3)c2C(N)=O)C1.Cl,-20.3
20,Cc1sc2nc(CN3CCOCC3)nc(Oc3ccc(NC(=O)c4ccco4)cc3)c2c1C,-38.9
21,CCC(=O)Nc1ccc(OCC2CCCO2)cc1 (centres unmarked),7.08
22,CC(C)c1ccc(S(=O)(=O)N2CCN(C(=O)C3CCN(C(=O)c4ccc(F)cc4)CC3)CC2)cc1,-53.7

row,SMILES,"hERG current change (%, negative = inhibition) at 10uM [%]"
1,COc1ccc(-c2cc(=O)n(-c3nc4ccccc4[nH]3)[nH]2)cc1,-53.1
2,C=CCNC(=O)C(=O)Nc1ccc2c(c1)N(S(=O)(=O)c1cccs1)CCC2,-14.7
3,Cc1ccc(-n2nc(C)c3c2OC(N)=C(C#N)C3c2ccncc2)cc1 (centres unmarked),7.07
4,COc1ccc(C(=O)CCN2CCN(c3ccccc3F)CC2)cc1.Cl,-71.5
5,COc1cccc(C(=O)Nc2ccccc2C(=O)NC2CC2)c1,0.677
6,Cl.Nc1ncnc2nc[nH]c12,4.95
7,COc1ccccc1OCCC(=O)OCC(=O)Nc1cc(S(=O)(=O)N(C)C)ccc1Cl,-6.26
8,C[C@H](NC(=O)c1[nH]cnc1C(=O)Nc1ccc(CNC(=O)OC(C)(C)C)cc1)C(=O)OC(C)(C)C,17.2
9,CCC(C)c1ccc(NC(=S)N2CCCC2)cc1 (centres unmarked),1.86
10,O=C(Nc1ccc2c(c1)OCCO2)C1CCN(C(=O)c2ccc(Cl)cc2)CC1,-12.5
11,CCCC(=O)N(CCN1CCOCC1)c1nc2c(OCC)cccc2s1.Cl,9.08
12,CCCn1c(=N)n(CC(O)COc2ccc(C)cc2)c2ccccc21.Cl (centres unmarked),-89
13,Cc1cc2ccccc2n1CCNC(=O)C(C)(C)C,11.7
14,Cc1ccc(C)c(C(=O)CSc2n[nH]c(-c3ccncc3)n2)c1,-0.0279
15,Cn1c(SCc2ccc(C#N)cc2)nnc1-c1ccccc1,-29
16,COc1ccc(NC(=O)c2ccccc2NC(=O)CSc2ccc(Cl)cc2)cc1,3.21
17,N#Cc1ccc(C(=O)N2CCN(S(=O)(=O)c3ccc(Br)s3)CC2)cc1,-63.5
18,COc1cccc(CN2CCN(CCCc3ccccc3)C(CCO)C2)c1O (centres unmarked),-72.4
19,CCCCCCN1C=CC(=C/C=C(\C#N)C(=O)OCC)C=C1,-4.32
20,O=C(c1cc(-c2ccco2)nc2ccccc12)N1CCN(c2ccc(F)cc2)CC1,-28.8
21,COc1ccc(CN(C)Cc2c(O)ccc3cc(Br)ccc23)cc1OC,-37.3
22,C=CCn1c(SCC(=O)N2CCCC2)nc2c([nH]c3ccccc32)c1=O,-29.6

# Reference: article PMC4336329 (PLoS ONE, 2015)
